This passage reports survival results from PubChem BioAssay AID463173 (ICCB-Longwood Screening Facility, Harvard Medical School, 2010).

Among all 52,000 compounds or so, about 1,700 (3.3%) were called active. Cut-off read from the data, not from the text of the source: active = survival mostly below about 52% (no sharp cut-off); inactive = mostly above about 56%. The list comes from a sample in which actives are over-represented; it also holds similar structures and randomly drawn compounds.

For the assay, the system named is Wild type. Nature of the assay: growth inhibition of S. aureus wild type versus tarO mutant, primary screen, teichoic acid synthesis inhibitors, RN4220, OD600 (AID 463173). Particulars: S. aureus RN4220 wild type/DeltatarO growth, OD600, 18 h, active compounds read low, screened at 18.75 µg/mL (by protocol).
As for `Cc1ccc(OC(=O)CSc2nnc(CNC(=O)c3ccccc3)o2)cc1`, the survival is 87% (inactive).

For `O=S(=O)(c1ccccc1)c1nc(-c2ccc(F)cc2)oc1N1CCOCC1`, the survival was 73% (inactive).

For the compound `CCSc1nnc2n(-c3ccccc3)c(=O)c3c4c(sc3n12)CCCC4`, the survival is 108% (inactive).

For the compound `COc1ccccc1C(=O)Nc1sc(Nc2ccccc2)nc1C(N)=O`, the survival is 146% (inactive).

As to `COc1ccc(-n2ncc3c2ncn2nc(-c4ccc(Cl)cc4Cl)nc32)cc1`, the survival was 92% (inactive).

Consider `CCn1c2ccccc2c2cc(CN3CCN(Cc4ccc(Br)cc4)CC3)ccc21`, for which the survival is 3% (active).

For the compound `CCCCC(=O)OC1=C(C(=O)c2ccccc2)N(C)S(=O)(=O)c2ccccc21`, the survival is 108% (inactive).

As to `Cc1ccc(CCNC(=O)C2CCCN(Cc3nc(-c4cccc(Cl)c4)oc3C)C2)cc1` (configuration not stated), the survival is 9% (active).

As for `CC(C)C(=O)Nc1ccccc1C(=O)OCc1cc(=O)n2nc(C3CC3)sc2n1`, the survival is 100% (inactive).

Consider `COc1ccc(-c2nc3ccccc3n2Cc2ccc(C(C)C)cc2)cc1`, for which the survival was -8% (active).

For `CC1CCN(C(=O)CSc2n[nH]c(-c3ccc(F)cc3)n2)CC1`, the survival was 76% (inactive).

`Cc1ccc(-n2nc(C)c(C(=O)NCCCN3CCN(c4cccc(Cl)c4)CC3)c2-n2cccc2)cc1`: the survival was -2% (active).

Consider `COc1ccc(-n2nc3c(N4CCC(C(=O)NC5CCCCC5)CC4)nnc(C)c3c2C)cc1`, for which the survival was 73% (inactive).

For the compound `CC1CCN(S(=O)(=O)c2ccc3c(ccn3CCC(=O)NCc3ccccc3F)c2)CC1`, the survival was -6% (active).

As for `COc1ccc(S(=O)(=O)NCCc2cn3ccsc3n2)cc1`, the survival was 82% (inactive).

Turning to `O=C(C1CCN(S(=O)(=O)c2cccs2)CC1)N1CCN(c2ccccc2F)CC1`, the survival is 142% (inactive).

Take `CCOC(=O)c1c(Nc2ccc(O)cc2)nnc(-c2ccccc2)c1-c1ccccc1`: the survival was 96% (inactive).

Take `O=C(CCSCc1cccc(Cl)c1)NCc1ccc(F)cc1Cl`: the survival is 66% (inactive).

Consider `Cc1ccc(C(=O)Nc2sc3c(c2C(=O)NCc2ccco2)CCC(C(C)(C)C)C3)cc1` (configuration not stated), for which the survival was 70% (inactive).

Regarding `CCc1ccccc1NC(=O)N1CCC(CN2CCc3ccccc3C2)CC1`, the survival was 60% (inactive).

In the case of `COc1ccc(NC(=O)c2ccco2)cc1NC(=O)COc1cc(C)ccc1C(C)C`, the survival was 85% (inactive).

As to `CC(=O)N1CCC2(CC1)OC(=O)C(C)=C2C(=O)NCc1ccccc1Cl`, the survival was 70% (inactive).

Turning to `COc1cc2ccccc2cc1C(=O)Nc1ccc2oc(-c3ccc(Cl)cc3)nc2c1`, the survival was 91% (inactive).

Consider `Cc1ccc(NC(=O)Cn2c(=O)ccc3cc(S(=O)(=O)N4CCC(C)CC4)ccc32)cc1Cl`, for which the survival was 88% (inactive).

As to `CCC(=O)Nc1nnc(SCCOC)s1`, the survival was 120% (inactive).

In the case of `Cc1ccc(N2CCN(c3nc4ccc(C)cc4n4nnnc34)CC2)c(C)c1`, the survival is 76% (inactive).

As for `CCc1nn2c(-c3ccccc3OC)ccnc2c1-c1ccccc1`, the survival is -12% (active).

For the compound `CCN1CCN(CCCNC(=O)c2ccc3c(c2)sc2nc(-c4ccc(C)cc4)cn23)CC1`, the survival was 29% (inactive).

Consider `O=C(NCCC1=CCCCC1)c1ccc2c(=O)n3nc(Nc4ccccc4)sc3nc2c1`, for which the survival was 72% (inactive).

Consider `CCOC(=O)c1c(Nc2ccc(C)c(C)c2)nnc(-c2ccccc2)c1-c1ccccc1`, for which the survival is 0% (active).

In the case of `CCOC(=O)c1ccc(NC(=O)CCCn2c(=O)c3cccn3c3ccccc32)cc1`, the survival is 78% (inactive).

Turning to `COc1ccccc1-c1nnc(SCC(=O)OC(C)C)n1-c1ccccc1`, the survival is 115% (inactive).

Regarding `CCN(CC)C(=O)C(C(F)(F)F)C(F)(F)F`, the survival was 103% (inactive).

Consider `Cc1nn2c(C)c(C(=O)N3CCN(c4ccc(Cl)cc4)CC3)cnc2c1-c1ccc(F)cc1`, for which the survival is 72% (inactive).

Consider `Cc1cccc(Cn2c(COc3ccc(Cl)cc3)nc3ccccc32)c1`, for which the survival is 61% (inactive).

For the compound `Cc1nc2c(c(C)nn2-c2ccccc2)c(C)c1CCC(=O)Nc1ccccc1`, the survival was 87% (inactive).

For `CCc1ccc(CNC(=O)c2cc3c(=O)n(Cc4cccs4)ccc3nc2C)cc1`, the survival is 0% (active).

`Cn1nnc2c(NCc3ccc(Cl)cc3)ncnc21`: the survival was 88% (inactive).

Regarding `Cc1ccc(-n2ncc3c(N4CCN(Cc5ccccc5)CC4)ncnc32)cc1`, the survival is 131% (inactive).

On to `Cc1ccc(CNC(=O)c2ccc(CSCc3ccc(Cl)cc3)o2)cc1`, for which the survival was 85% (inactive).

As to `O=C(NCc1ccccc1)C1CCN(c2ncnc3c2nc2n3CCCCC2)CC1`, the survival was 82% (inactive).

For the compound `COc1cc(NC(=O)Cn2cc(S(=O)(=O)c3ccccc3)c(=O)c3ccccc32)cc(OC)c1`, the survival was 78% (inactive).

Regarding `COC(=O)CSc1nc2cc(OC)c(OC)cc2cc1C`, the survival is 110% (inactive).

Regarding `CCc1ccc(S(=O)(=O)NCCc2csc3nc(-c4ccccc4)nn23)s1`, the survival is 129% (inactive).

On to `COc1ccc(OCCn2cnc3ccccc32)cc1`, for which the survival was 107% (inactive).

Regarding `Cc1ccc(Sc2ccc(N3CCCC(C(=O)Nc4ccc(Cl)cc4)C3)nn2)cc1` (configuration not stated), the survival is 71% (inactive).

Regarding `Cc1ccc(C2=NN(CC(=O)NCCC(C)C)C(=O)CC2)cc1`, the survival is 10% (active).

`Cc1ccc(Cc2c(C)nc3c(-c4ccccc4)c(C)[nH]n3c2=O)cc1`: the survival is -11% (active).

Regarding `CCOc1ccc(NC(=O)CC2Nc3cccc4cccc(c34)NC2=O)cc1` (configuration not stated), the survival was 63% (inactive).

As for `CCCN1C(=O)C(O)(CC(=O)c2ccc(C(C)C)cc2)c2ccccc21` (configuration not stated), the survival was 129% (inactive).

As for `Cc1ccnc(NCc2cccc3ccccc23)c1`, the survival is 115% (inactive).

Regarding `COc1ccccc1-c1cc(C(=O)Nc2sc3c(c2C#N)CCCC3)no1`, the survival is 140% (inactive).

On to `Cc1ccc(N2CCN(S(=O)(=O)c3ccc4[nH]c5c(c4c3)CCCCC5)CC2)c(C)c1`, for which the survival was 135% (inactive).

Take `CCc1ccc(CNC(=O)CCSCc2ccccc2F)cc1`: the survival was 70% (inactive).

In the case of `O=S(=O)(c1ccc(Cl)cc1)c1nc(-c2ccco2)oc1SCc1ccc(F)cc1`, the survival is 73% (inactive).

Turning to `CCC(=O)C1=C(c2cccc([N+](=O)[O-])c2)N(C(=O)CC)n2c(nnc2C2CCCCC2)S1`, the survival is 63% (inactive).

As for `CCOc1ccc(CNC(=O)c2cc3c(=O)n(Cc4cccs4)ccc3nc2C)cc1`, the survival is 118% (inactive).

On to `COc1cccc(NC(=O)CC2C(=O)OCCN2Cc2ccccc2)c1` (configuration not stated), for which the survival was 161% (inactive).

Turning to `Cc1ccc(Nc2c(-c3ccc(N4CCOCC4)cc3)nc3c(C)cccn23)cc1`, the survival was 83% (inactive).

Consider `O=C(c1ccc(Cl)cc1)n1nc(-c2ccccc2)nc1NCc1ccco1`, for which the survival was 24% (active).

In the case of `Cc1cccc(CNC(=O)c2ccc3oc(=O)n(Cc4ccccc4)c3c2)c1`, the survival was 60% (inactive).

Consider `COCCNC(=O)Nc1ccc2c(c1)nc(C)n2C`, for which the survival is 87% (inactive).

For the compound `CN(C)CCNC(=O)c1ccc2c(c1)N(Cc1c(F)cccc1Cl)C(=O)c1ccccc1S2`, the survival was 105% (inactive).

For `CCOc1ccc(-c2cc(NC(=O)Nc3ccc(Cl)cc3)c(C(=O)OC)s2)cc1`, the survival is 88% (inactive).

Regarding `CCOC(=O)c1cnc2ccc(C)cc2c1Nc1ccc(N(CC)CC)cc1`, the survival was -2% (active).

With `COc1ccc(NC(=O)N2CCc3c([nH]c4ccc(OC)cc34)C2c2ccc(OC)cc2)cc1` (configuration not stated), the survival was 93% (inactive).

`CC(=O)c1ccc(S(=O)(=O)Nc2ccc(-c3ccc(N4CCCCCC4)nn3)cc2)cc1`: the survival was 83% (inactive).

Turning to `Cc1ccc(NC(=O)Cn2cc3c(n2)CCCC3)c(Cl)c1`, the survival was 93% (inactive).

With `CC1CCN(C(=O)c2ccc3c(c2)OCCO3)CC1`, the survival is 105% (inactive).

Take `CSc1ncc(C(=O)NCc2ccc(F)cc2)c(-c2ccccc2)n1`: the survival was 87% (inactive).

Turning to `O=C(c1cccn1-c1nnc(N2CCCCC2)s1)N1CCN(c2ccc(Cl)cc2)CC1`, the survival is 73% (inactive).

As to `CSc1ccc(-c2nc3cccc(C)n3c2Nc2ccc(Cl)cc2)cc1`, the survival was 101% (inactive).

Turning to `COc1ccc(CNCCC(c2ccccc2)c2ccc3c(c2)OCO3)cc1` (configuration not stated), the survival was 3% (active).

Take `Cc1cccc(Nc2nc(-c3ccccc3)c3cc(C)ccc3n2)c1`: the survival is 11% (active).

`COc1ccccc1C(=O)NC(=O)Nc1ccc(-c2cc(C(F)(F)F)nn2-c2ccccc2)cc1`: the survival is 5% (active).

Regarding `COc1ccc(-c2csc(=Nc3ccccc3)n2CCO)cc1F`, the survival is 63% (inactive).

With `COc1cccc(Nc2sc(C(=O)c3ccc(F)cc3)c(N)c2C(=O)NCc2ccc(Cl)cc2)c1`, the survival was 0% (active).

`Cc1ccc(OCCCCn2nnc3sc4c(c3c2=O)CCC(C)C4)cc1` (configuration not stated): the survival is 94% (inactive).

In the case of `COc1ccc(-c2noc(CN3CCN(c4ccccc4OC)CC3)n2)cc1OC`, the survival was 83% (inactive).

`Oc1ccc(Br)cc1C1CC(c2ccccc2)=NC(c2ccco2)N1` (configuration not stated): the survival was 1% (active).

With `CCN(CCCNC(=O)CN1N=C(c2ccccc2)CCC1=O)c1ccccc1`, the survival is -6% (active).

As to `O=C(NCCCN1CCN(c2ccccc2)CC1)c1nnc(Cc2ccc(F)cc2)o1`, the survival is 98% (inactive).

Turning to `COc1ccc2cc3cc(C(=O)Nc4cc(C)c(Cl)cc4OC)oc3nc2c1`, the survival is 88% (inactive).

With `O=C(NCCCN1CCN(c2ccccc2)CC1)c1cc2c(s1)-c1ccccc1OC2`, the survival was 69% (inactive).

As to `Cc1ccc(-c2cc3nc(-c4ccccc4)cc(C(F)(F)F)n3n2)cc1`, the survival was 80% (inactive).

As to `Cc1cn2c(=O)cc(COC(=O)c3cccc(NC(=O)C(C)Oc4ccccc4)c3)nc2s1` (configuration not stated), the survival is 69% (inactive).

On to `Cc1ccc2ncc(C(=O)NCc3ccccc3Cl)c(=O)n2c1`, for which the survival is 93% (inactive).
